These results are taken from PubChem BioAssay (NCI).

Compounds without any hit were thinned out: in the full panel of roughly 83,000, 20% have a hit.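 Each cell line was grown in a 96-well plate and treated with one concentration of compound for 48 hours. Values below 10 were considered active.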 Unmarked numbers belong to inactive results. Active and inactive are the calls of the source.

The test system of the test is COLO 205 colon. The test is described as follows: NCI-60 one-dose screen, 48 h (100 = growth as untreated, 0 = no growth, -100 = all killed). Particulars: 10 µM unless noted. As to the method: Cells are grown in 96 well plates and exposed to the test compound for 48 hours. Compounds are tested at a single concentration, which is 10^-5 M for most compounds. The reported endpoint is percent growth (GI% or GIPRCNT), where numbers from 0 - 100% represent growth inhibition, and numbers from -100% - 0 represent cell death. For example, a value of 40 represents 60% growth inhibition. A value of 0 means no net growth occurred over the course of the experiment. A value of -40 indicates 40% of cells at the beginning of the experiment died by the end of the experiment. A value of -100 means all cells are dead at the end of the experiment.
NCI-60 Human Tumor Cell Lines Screen was performed using the standard one-dose NCI protocol, which is described in more detail at https://dtp.cancer.gov/discovery_development/nci-60/default.htm.
Compounds with GIPRCNT values below 10 were considered active. Activity score was based on GIPRCNT using the following formula: […]
Score is 0 for GIPRCNT values of 100 or above, 50 for GIPRCNT values of 0, and 100 for GIPRCNT values of -100.
Turning to `CN1CCN(Cc2ccc(NC(=O)c3nc4ccc5[nH]ncc5c4c4c3CCC4)cc2C(F)(F)F)CC1`, the growth was -43% (active). In the case of `CN(C[C@H]1Cc2c(cccc2N2CCN(Cc3ccccn3)CC2)CN1)[C@H]1CCCc2cccnc21`, the growth is 69.6%. Under `COc1ccc(-c2ccc(-c3ccc(C(=N)N)s3)s2)cc1Cl` stands -48.4% (active); under `CCOc1cc2c(Cl)ncnc2c(OCC)c1OCC`, 95.8%. As for `CCN(CC)CCOc1ccc(/C(=C(/C)c2ccccc2)c2ccc(OC(C)=O)cc2)cc1`, the figure is 113%. For `O=C(c1ccccc1)c1c(/C=C/c2ccccc2)c2ccccc2[nH]c1=O`, the growth is 110%. Under `O=C(NNC(=O)N1c2ccccc2C=Cc2ccccc21)c1ccc2ccccc2c1` stands 101%. As for `COc1ccc(/C(C#N)=C/c2cc(OC)c(OC)c(OC)c2)cc1`, the figure is 24.3%. For the compound `OCc1ncc(-c2ccccc2)s1`, the growth is 114%.

Regarding `COc1cc(C(=O)/C=C/c2ccc3nc(-c4cc(F)cc(F)c4)sc3c2)cc(OC)c1OC`, the growth was 115%. Regarding `C=CCn1cc(-c2nc3ccccc3s2)c2cc(-c3ccc4c5c(cccc35)C(=O)N(CCN3CCNCC3)C4=O)ccc21`, the growth was 107%. As for `CN(C)CC(C(=O)c1ccccc1)c1ccccc1` (stereo not given), the figure is -48% (active); as for `COc1ccc2c(c1)cn1c3ccc(OC)cc3[nH]c(=O)c21`, -61.3% (active).

For `O=C1/C(=C/c2ccccc2)CN(C(=O)CCN2CCC(=NO)CC2)C/C1=C\c1ccccc1`, the growth is -46.8% (active). For `CC(C)CSc1nc(NN)c(C#N)c(-c2ccc(F)cc2)n1`, the growth was 97.1%. `N#Cc1c(-c2ccccc2)nc(SCC(=O)N2CCN(c3ccccc3)CC2)[nH]c1=O`: the growth was 103%.

As for `COc1ccc(C(=O)NC(=O)Nc2cc3c(cc2F)/C(=C/c2[nH]c(C)c(CCC(=O)O)c2C)C(=O)N3)c(F)c1`, the growth is 67.4%. Under `Cn1cnc2c(N3CCN(C(=O)OCc4ccc5c(Cl)cc(Cl)c(O)c5n4)CC3)nc(Cl)nc21` stands 109%; under `O=c1[nH]c(Nc2ccc(S(=O)(=O)O)cc2)nc2nc(Nc3ccc(NC(=S)Nc4ccccc4)cc3)nc(-c3ccc(O)cc3O)c12`, 119%. Regarding `O=[N+]([O-])c1ccc(/C=C/C2(CCl)OCCO2)cc1`, the growth was 107%.

Turning to `Nc1nc(Nc2cc(Cl)cc(Cl)c2)nn1S(=O)(=O)c1ccc2ccccc2c1`, the growth is 66.5%. As to `COc1cccc(CC(C)=C(c2ccc(OCCN(C)C)cc2)c2ccc(OCCN(C)C)cc2)c1`, the growth was -70.5% (active). As for `Nc1cc2c([nH]c[n+]2CC#CCCl)c(SCC#CCCl)n1`, the figure is -48.5% (active); as for `Cc1nn(-c2ccc([N+](=O)[O-])cc2)c2ncnc(NCCc3ccccc3)c12`, 104%. Under `O=C(c1ccccc1)C1OC1c1ccc([N+](=O)[O-])cc1` (stereo not given) stands 112%; under `CCN(CC)CCOC(=O)C(c1ccccc1)(c1ccccc1)C(C)C`, 66.3%; under `COc1cc(Nc2nc(N[C@H]3CCCC[C@@H]3N)nc3cc[nH]c(=O)c23)cc(OC)c1`, 18.8%. As for `Cc1ccc(S(=O)(=O)c2nc(-c3ccccc3)oc2S(C)(=O)=O)cc1`, the figure is -76.6% (active); as for `C=C1C(=O)O[C@H]2[C@H]1CC/C(Cn1cc(CNC(=O)c3cc4ccccc4[nH]3)nn1)=C\CC[C@@]1(C)O[C@@H]21`, -34.4% (active). For the compound `CCOC(=O)c1cn2c3c(cccc3c1=O)C(=O)/C(=C/c1cccc(Cl)c1Cl)C2`, the growth is 117%. As for `COc1cc(-c2nc(N=Nc3c(O)[nH]c4ccc(Br)cc34)[nH]c(=O)c2C#N)cc(OC)c1OC`, the figure is 114%; as for `CCOC(=O)NNC(=S)Nc1ccccc1`, 131%; as for `C=C1CCC2C3(C)COC(c4ccc(N(C)C)cc4)OC3CCC2(C)C1C/C=C1/C(=O)OCC1O` (stereo not given), 19.5%. Under `Cc1ccc(S(=O)(=O)n2cc(C(=O)C(=O)Nc3ccncc3)c3ccccc32)cc1` stands 107%; under `Brc1ccc(-c2[nH]ncc2-c2c[nH]c3ccccc23)cc1`, 109%; under `C=C1CCC2C3(C)COC(c4c(OC)cccc4OC)OC3CCC2(C)C1C/C=C1/C(=O)OCC1O` (stereo not given), -15.2% (active). Under `COc1cc2c(=O)n(C3CCCCCC3)c3c4cc[nH]c4ncc3c2cc1OC` stands 79.9%. For the compound `CCO/C=N/C1=C(C#N)C(c2ccc(Cl)cc2)c2c(c3ccccc3n(C)c2=O)O1` (stereo not given), the growth was 71.5%. Under `CCCCCCCC[C@@H](O)CC(=O)N[C@@H](CC(N)=O)C(=O)N[C@@H](CCC(N)=O)C(=O)N[C@@H](CC(=O)c1cc(C)cc(O)c1C(=O)c1c(O)cccc1O)CC(C)C` stands 13.5%; under `N=C(N)c1ccc(-c2ccc(-c3ccc4ccccc4c3)s2)cc1`, 97.9%.
